Measurements reported in ChEMBL document CHEMBL1961873, “Compounds: GSK PKIS; Assays: Nanosyn kinase panel” (2012).

How the values were obtained:
[1] = target: T1, Mitogen-activated protein kinase 12 (Homo sapiens) (UniProt P53778); conditions: at 1 µM;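 further: values are averaged p38gamma kinase inhibition readings, compounds tested at 1 µM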
T1 sequence (whole entry): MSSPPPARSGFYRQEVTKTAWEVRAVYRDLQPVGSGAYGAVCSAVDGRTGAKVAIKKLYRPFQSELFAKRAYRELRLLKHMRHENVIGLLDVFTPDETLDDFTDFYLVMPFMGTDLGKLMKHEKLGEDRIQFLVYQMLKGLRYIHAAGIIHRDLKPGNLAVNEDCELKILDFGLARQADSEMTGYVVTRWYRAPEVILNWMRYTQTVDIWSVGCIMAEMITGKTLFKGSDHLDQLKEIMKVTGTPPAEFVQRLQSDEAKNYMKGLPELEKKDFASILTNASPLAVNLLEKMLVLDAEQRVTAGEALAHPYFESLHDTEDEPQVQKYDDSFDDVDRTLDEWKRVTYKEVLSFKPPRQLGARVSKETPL

[2] = target: SRSF protein kinase 1 (Homo sapiens) (UniProt Q96SB4); conditions: at 0.1 µM
[3] = target: SRSF protein kinase 1 (Homo sapiens) (UniProt Q96SB4); conditions: at 1 µM
[4] = target: Phosphatidylinositol 4,5-bisphosphate 3-kinase catalytic subunit alpha isoform (Homo sapiens) (UniProt P42336); conditions: at 0.1 µM
[5] = target: Phosphatidylinositol 4,5-bisphosphate 3-kinase catalytic subunit alpha isoform (Homo sapiens) (UniProt P42336); conditions: at 1 µM
[6] = target: T2, Phosphatidylinositol 4,5-bisphosphate 3-kinase catalytic subunit delta isoform (Homo sapiens) (UniProt O00329); conditions: at 0.1 µM
T2 sequence (whole entry): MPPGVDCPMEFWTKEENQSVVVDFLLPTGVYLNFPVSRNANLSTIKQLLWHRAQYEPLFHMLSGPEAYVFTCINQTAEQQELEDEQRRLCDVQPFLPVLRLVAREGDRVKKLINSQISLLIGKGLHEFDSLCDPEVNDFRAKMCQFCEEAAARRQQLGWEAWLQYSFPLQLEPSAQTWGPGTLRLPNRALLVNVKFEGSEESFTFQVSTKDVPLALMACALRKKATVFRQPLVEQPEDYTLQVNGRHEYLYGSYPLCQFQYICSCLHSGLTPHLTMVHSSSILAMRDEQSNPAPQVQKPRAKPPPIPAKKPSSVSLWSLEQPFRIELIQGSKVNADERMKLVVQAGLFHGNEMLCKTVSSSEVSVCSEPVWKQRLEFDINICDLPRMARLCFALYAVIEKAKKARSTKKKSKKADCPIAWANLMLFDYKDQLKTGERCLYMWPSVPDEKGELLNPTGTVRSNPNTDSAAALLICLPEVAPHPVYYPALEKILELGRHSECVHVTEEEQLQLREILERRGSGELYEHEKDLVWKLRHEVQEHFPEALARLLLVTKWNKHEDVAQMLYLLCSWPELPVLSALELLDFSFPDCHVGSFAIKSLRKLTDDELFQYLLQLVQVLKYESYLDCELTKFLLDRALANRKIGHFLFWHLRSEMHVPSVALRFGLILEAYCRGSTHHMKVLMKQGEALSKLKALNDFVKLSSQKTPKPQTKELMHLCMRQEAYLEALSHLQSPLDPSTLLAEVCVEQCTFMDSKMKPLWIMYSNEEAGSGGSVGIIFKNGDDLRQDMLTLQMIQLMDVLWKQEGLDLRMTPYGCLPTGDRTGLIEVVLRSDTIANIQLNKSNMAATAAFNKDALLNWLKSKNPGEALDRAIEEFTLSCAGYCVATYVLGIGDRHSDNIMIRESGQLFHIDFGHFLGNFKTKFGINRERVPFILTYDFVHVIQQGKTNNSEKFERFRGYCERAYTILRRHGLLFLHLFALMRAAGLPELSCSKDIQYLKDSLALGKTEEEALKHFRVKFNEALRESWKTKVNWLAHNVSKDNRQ

[7] = target: T2, Phosphatidylinositol 4,5-bisphosphate 3-kinase catalytic subunit delta isoform (Homo sapiens); conditions: at 1 µM
[8] = target: Phosphatidylinositol 4-kinase beta (Homo sapiens) (UniProt Q9UBF8); conditions: at 0.1 µM
[9] = target: Phosphatidylinositol 4-kinase beta (Homo sapiens) (UniProt Q9UBF8); conditions: at 1 µM
[10] = target: Sphingosine kinase 1 (Homo sapiens) (UniProt Q9NYA1); conditions: at 0.1 µM
[11] = target: Sphingosine kinase 1 (Homo sapiens) (UniProt Q9NYA1); conditions: at 1 µM
[12] = target: T3, Sphingosine kinase 2 (Homo sapiens) (UniProt Q9NRA0); conditions: at 0.1 µM
T3 sequence (whole entry): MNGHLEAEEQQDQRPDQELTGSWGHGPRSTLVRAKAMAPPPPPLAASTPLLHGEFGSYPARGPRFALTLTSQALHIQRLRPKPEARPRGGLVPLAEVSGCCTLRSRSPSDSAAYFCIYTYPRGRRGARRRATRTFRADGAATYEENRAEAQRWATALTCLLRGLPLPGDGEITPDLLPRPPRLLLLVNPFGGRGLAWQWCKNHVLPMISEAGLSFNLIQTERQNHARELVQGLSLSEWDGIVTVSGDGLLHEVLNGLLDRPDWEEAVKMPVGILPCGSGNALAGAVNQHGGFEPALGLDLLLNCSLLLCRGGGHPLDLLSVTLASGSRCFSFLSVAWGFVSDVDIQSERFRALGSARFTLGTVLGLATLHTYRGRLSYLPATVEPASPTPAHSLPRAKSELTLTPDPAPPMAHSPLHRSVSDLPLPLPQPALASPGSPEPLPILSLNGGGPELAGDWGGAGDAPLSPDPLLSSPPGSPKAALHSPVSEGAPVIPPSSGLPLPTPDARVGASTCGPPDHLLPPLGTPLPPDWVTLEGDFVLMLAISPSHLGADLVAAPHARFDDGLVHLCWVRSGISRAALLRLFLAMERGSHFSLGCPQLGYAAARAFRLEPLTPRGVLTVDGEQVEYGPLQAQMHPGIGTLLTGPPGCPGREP

[13] = target: T3, Sphingosine kinase 2 (Homo sapiens); conditions: at 1 µM
[14] = target: Casein kinase II subunit alpha (Homo sapiens) (UniProt P68400); conditions: at 0.1 µM
[15] = target: Casein kinase II subunit alpha (Homo sapiens) (UniProt P68400); conditions: at 1 µM
[16] = target: T4, Inhibitor of nuclear factor kappa-B kinase subunit alpha (Homo sapiens) (UniProt O15111); conditions: at 0.1 µM
T4 sequence (whole entry): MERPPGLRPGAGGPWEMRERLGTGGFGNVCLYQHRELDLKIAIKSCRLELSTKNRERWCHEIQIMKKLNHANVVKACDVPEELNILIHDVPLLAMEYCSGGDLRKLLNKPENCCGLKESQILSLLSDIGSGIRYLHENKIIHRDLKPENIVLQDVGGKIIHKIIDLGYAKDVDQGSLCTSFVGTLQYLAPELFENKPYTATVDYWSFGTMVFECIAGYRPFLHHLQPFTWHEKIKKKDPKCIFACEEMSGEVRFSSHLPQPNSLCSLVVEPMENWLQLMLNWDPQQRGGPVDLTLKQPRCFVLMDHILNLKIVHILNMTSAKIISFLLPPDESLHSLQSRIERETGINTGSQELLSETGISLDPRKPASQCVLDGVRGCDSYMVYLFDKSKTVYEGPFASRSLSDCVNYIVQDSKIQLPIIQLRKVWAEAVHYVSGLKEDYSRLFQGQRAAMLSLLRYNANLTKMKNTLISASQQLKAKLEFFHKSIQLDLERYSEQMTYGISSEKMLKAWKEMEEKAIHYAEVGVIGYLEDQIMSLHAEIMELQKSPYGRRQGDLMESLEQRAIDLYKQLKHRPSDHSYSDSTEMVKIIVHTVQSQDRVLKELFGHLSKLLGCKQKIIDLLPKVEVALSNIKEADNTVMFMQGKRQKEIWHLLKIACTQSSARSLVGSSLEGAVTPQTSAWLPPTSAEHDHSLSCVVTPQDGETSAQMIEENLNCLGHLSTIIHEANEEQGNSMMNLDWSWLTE

[17] = target: T4, Inhibitor of nuclear factor kappa-B kinase subunit alpha (Homo sapiens); conditions: at 1 µM
[18] = target: T5, Inhibitor of nuclear factor kappa-B kinase subunit beta (Homo sapiens) (UniProt O14920); conditions: at 0.1 µM
T5 sequence (whole entry): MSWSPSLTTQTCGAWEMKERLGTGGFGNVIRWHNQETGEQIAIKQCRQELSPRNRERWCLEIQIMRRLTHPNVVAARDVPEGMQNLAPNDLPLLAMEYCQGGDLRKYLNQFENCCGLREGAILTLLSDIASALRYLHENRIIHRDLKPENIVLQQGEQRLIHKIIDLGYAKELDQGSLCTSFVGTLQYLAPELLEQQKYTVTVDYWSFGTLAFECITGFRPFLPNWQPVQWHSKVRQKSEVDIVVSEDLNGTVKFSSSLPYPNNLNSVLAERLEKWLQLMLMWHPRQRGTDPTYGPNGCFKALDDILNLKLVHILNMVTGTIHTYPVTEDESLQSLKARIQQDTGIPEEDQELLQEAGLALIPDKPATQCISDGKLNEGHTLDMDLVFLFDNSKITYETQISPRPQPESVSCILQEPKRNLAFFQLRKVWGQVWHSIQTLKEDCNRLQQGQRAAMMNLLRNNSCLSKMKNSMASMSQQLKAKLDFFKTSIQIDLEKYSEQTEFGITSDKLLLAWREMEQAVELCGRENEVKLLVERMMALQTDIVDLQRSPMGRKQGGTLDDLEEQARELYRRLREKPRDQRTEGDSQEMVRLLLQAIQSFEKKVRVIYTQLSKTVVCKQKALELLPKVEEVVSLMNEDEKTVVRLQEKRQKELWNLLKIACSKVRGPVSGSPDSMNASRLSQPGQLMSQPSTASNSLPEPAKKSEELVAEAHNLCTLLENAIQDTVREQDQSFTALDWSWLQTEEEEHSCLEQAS

[19] = target: T5, Inhibitor of nuclear factor kappa-B kinase subunit beta (Homo sapiens); conditions: at 1 µM
[20] = target: T6, Inhibitor of nuclear factor kappa-B kinase subunit epsilon (Homo sapiens) (UniProt Q14164); conditions: at 0.1 µM;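 further: mean inhibition of IKKε reported, from the GSK PKIS dataset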
T6 sequence (whole entry): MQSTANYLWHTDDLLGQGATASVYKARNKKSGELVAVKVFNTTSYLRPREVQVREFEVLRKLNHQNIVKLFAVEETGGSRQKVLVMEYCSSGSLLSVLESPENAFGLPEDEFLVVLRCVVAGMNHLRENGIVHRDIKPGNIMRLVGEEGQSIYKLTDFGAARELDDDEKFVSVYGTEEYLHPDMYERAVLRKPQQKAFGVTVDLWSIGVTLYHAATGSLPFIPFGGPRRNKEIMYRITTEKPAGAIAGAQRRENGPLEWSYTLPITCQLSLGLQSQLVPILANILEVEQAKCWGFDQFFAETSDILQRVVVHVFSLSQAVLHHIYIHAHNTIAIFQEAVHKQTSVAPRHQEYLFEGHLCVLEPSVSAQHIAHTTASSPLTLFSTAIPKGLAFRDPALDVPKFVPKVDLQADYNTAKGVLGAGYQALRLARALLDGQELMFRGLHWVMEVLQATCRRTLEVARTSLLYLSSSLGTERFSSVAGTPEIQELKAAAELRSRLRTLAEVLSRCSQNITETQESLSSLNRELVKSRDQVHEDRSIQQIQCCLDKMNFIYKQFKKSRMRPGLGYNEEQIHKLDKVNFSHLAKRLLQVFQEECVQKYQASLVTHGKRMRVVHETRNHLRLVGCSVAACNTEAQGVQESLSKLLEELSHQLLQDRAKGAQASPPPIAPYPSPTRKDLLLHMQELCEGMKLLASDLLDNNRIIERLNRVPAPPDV

Chain of Phosphatidylinositol 4,5-bisphosphate 3-kinase catalytic subunit alpha isoform (Homo sapiens) (P42336 whole entry, canonical isoform): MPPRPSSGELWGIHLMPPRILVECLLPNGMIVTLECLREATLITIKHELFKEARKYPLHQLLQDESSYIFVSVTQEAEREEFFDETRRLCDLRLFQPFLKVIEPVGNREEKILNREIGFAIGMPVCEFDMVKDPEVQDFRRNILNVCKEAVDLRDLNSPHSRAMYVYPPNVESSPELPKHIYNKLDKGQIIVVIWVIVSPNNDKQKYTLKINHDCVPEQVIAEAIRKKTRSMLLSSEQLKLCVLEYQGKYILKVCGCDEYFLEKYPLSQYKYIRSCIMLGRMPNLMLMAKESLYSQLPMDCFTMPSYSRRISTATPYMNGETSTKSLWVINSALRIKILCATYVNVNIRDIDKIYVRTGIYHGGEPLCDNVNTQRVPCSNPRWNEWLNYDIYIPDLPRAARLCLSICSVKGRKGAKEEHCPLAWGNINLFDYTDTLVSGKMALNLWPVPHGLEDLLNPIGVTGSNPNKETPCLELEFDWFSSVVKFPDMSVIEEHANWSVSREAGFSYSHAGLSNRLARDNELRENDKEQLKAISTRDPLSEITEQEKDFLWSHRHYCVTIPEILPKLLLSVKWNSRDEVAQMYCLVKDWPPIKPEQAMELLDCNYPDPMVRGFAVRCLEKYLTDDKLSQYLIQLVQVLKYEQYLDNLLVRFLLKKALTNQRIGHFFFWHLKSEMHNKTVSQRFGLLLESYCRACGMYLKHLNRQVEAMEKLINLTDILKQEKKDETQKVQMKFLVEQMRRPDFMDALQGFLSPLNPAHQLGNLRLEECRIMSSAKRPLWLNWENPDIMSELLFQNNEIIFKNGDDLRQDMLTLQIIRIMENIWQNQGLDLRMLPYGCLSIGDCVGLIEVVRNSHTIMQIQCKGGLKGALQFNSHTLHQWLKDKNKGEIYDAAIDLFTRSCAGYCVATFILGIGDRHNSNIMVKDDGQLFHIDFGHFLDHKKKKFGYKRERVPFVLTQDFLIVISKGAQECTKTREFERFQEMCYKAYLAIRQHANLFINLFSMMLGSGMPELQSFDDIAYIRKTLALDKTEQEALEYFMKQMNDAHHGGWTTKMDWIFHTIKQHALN
Chain of Sphingosine kinase 1 (Homo sapiens) (Q9NYA1 whole entry): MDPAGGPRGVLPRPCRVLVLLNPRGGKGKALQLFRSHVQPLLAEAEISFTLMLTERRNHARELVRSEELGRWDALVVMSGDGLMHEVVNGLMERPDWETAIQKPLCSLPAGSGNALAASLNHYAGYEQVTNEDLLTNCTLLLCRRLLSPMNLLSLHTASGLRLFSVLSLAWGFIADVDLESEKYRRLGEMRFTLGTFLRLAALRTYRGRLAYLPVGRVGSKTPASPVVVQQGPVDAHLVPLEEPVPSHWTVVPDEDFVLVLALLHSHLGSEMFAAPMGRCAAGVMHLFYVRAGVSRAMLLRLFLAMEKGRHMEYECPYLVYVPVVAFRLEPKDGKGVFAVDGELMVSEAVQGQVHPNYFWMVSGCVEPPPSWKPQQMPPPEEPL
Chain of Phosphatidylinositol 4-kinase beta (Homo sapiens) (Q9UBF8 2-816 limits assumed): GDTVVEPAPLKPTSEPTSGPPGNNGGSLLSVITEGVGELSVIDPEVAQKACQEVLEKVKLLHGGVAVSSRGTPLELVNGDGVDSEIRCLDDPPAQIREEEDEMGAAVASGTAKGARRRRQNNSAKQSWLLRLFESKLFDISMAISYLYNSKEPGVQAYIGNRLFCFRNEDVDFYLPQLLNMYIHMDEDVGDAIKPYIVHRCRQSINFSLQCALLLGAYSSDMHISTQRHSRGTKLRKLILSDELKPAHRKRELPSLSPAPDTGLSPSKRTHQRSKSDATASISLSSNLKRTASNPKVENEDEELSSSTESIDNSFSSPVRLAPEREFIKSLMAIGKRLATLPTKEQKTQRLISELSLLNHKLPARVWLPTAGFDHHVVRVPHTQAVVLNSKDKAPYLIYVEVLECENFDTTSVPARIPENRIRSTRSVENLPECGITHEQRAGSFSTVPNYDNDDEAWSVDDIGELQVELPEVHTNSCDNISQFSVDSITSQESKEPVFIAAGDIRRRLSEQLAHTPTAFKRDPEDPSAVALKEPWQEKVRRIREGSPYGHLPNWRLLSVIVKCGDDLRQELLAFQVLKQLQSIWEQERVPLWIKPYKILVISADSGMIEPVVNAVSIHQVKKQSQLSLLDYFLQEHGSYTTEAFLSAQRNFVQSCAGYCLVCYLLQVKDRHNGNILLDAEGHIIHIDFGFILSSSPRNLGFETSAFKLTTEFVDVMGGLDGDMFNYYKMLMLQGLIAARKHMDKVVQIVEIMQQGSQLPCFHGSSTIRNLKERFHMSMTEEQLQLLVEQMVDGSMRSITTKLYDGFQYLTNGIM
Chain of Casein kinase II subunit alpha (Homo sapiens) (P68400 whole entry, looked up): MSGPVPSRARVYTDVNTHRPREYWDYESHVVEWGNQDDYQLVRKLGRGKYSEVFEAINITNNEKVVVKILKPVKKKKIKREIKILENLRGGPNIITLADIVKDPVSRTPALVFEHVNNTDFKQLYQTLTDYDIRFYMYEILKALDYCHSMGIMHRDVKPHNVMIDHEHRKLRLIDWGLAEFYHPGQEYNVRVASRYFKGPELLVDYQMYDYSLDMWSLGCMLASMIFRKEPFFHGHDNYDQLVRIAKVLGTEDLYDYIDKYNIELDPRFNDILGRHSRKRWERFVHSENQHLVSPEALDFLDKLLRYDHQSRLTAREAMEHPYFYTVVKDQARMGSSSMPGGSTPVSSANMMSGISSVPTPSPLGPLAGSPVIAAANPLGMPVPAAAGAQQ
Chain of SRSF protein kinase 1 (Homo sapiens) (Q96SB4 whole entry, canonical isoform): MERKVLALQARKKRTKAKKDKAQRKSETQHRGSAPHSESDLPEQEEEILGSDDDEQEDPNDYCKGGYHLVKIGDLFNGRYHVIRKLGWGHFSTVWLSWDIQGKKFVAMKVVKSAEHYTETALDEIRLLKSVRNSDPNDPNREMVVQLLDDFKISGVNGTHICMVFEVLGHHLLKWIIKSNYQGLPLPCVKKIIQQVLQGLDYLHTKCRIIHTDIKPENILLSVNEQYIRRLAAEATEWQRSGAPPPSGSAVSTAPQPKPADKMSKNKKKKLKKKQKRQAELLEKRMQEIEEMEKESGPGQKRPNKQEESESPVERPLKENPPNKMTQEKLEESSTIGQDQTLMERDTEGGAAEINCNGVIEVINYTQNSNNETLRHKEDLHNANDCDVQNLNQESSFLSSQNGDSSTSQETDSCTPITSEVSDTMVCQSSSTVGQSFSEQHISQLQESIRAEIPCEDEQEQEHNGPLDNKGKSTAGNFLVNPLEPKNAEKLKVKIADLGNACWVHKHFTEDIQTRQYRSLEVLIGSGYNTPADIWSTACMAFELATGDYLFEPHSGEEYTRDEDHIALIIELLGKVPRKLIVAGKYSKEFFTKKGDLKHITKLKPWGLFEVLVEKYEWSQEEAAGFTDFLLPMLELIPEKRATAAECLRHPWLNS

SMILES | inhibition [1] [%] | inhibition [2] [%] | inhibition [3] [%] | inhibition [4] [%] | inhibition [5] [%] | inhibition [6] [%] | inhibition [7] [%] | inhibition [8] [%] | inhibition [9] [%] | inhibition [10] [%] | inhibition [11] [%] | inhibition [12] [%] | inhibition [13] [%] | inhibition [14] [%] | inhibition [15] [%] | inhibition [16] [%] | inhibition [17] [%] | inhibition [18] [%] | inhibition [19] [%] | inhibition [20] [%]
CCc1nn2ncccc2c1-c1ccnc(NC2CC2)n1 | 3.05 | -1.37 | -0.37 | 1.28 | 1.26 | 0.07 | 0.87 | 5.11 | 8.09 | -2.72 | 0.9 | 0 | 0.3 | 1.46 | 4.59 | 3.61 | 6.96 | 4.78 | 3.76 | 4.47
Fc1ccc(-c2nn3ccccc3c2-c2ccncc2)cc1 | 1.62 | -2.12 | -2.82 | 0.14 | 1.14 | 0.32 | 2.31 | -1.2 | 1.37 | -0.49 | -4.19 | 0.23 | -0.19 | -0.45 | 0.13 | 2.86 | -1.37 | 0.51 | 0.63 | 2.31
CCn1c(-c2nonc2N)nc2ccccc21 | 1.22 | -2.61 | -2.83 | 3.75 | 1.82 | 3.37 | 3.25 | 7.06 | 0.95 | 0.28 | 1.74 | 13.1 | -0.24 | 0.89 | -1.31 | -3.92 | -1.19 | 2.35 | -1 | 2.9
CC1=C(C(=O)Nc2cc(Cl)c3[nH]ncc3c2)C(c2ccc(C(F)(F)F)cc2)CC(=O)N1 (stereo not given) | 2.49 | -1.04 | -1.39 | 2.86 | 6.37 | 1.38 | 4.61 | 3.72 | 1.77 | 6.22 | -1.96 | 0.58 | 0.72 | 3.06 | 1.13 | 4.43 | 4.34 | 3.26 | 5.73 | 4.64
COc1cc2c(cc1Nc1nc(Nc3ccsc3C(N)=O)c3cc[nH]c3n1)N(C(=O)CN(C)C)CCC2(C)C | 4.23 | -1.82 | 15.8 | 4.65 | 5.27 | 2.82 | 13.9 | -0.32 | -1.38 | 3.22 | 1.56 | -0.3 | -2.8 | 39.4 | 75.3 | 5.27 | 0.27 | 8.68 | 6.07 | 10.8
COc1ccc2[nH]c3c4[nH]c5ccc(OC)cc5c4c4c(c3c2c1)C(=O)NC4=O | 1.03 | -1 | 6.5 | 6.77 | 14.6 | 4.48 | 10.1 | -1.55 | -0.12 | -3.65 | -1.68 | -2.46 | -0.32 | 6.4 | 15.9 | 5.28 | 6.84 | 3.54 | 4.71 | 13.5
